In the supplement of paper PMC6555819:

Legend:
Test in all cases: PBM binding z-score (relative to random genomic background probes); higher = stronger binding; sequences stand for … in GC…GCGATTGACAGCGTAGAATGAAGG
[1] = tested on: FXR:RXRa (NR concentration 270 nM, RXRa partner concentration 90 nM)
Method in brief: (§1)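 Each nuclear receptor dimer, without ligand, was incubated for 1 h on custom Agilent 4×180K protein-binding microarrays. Binding was detected with antibodies against each partner (one per run), and scanned fluorescence was regression-normalized. The binding z-scores are referenced to random human genomic background probes.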

[2] = tested on: LXRa:RXRa (NR concentration 270 nM, RXRa partner concentration 90 nM)
Method in brief: as §1

[3] = tested on: LXRa homodimer (NR concentration 270 nM)
Method in brief: as §1

[4] = tested on: LXRb:RXRa (NR concentration 270 nM, RXRa partner concentration 90 nM)
Method in brief: as §1

[5] = tested on: LXRb homodimer (NR concentration 270 nM)
Method in brief: as §1

[6] = tested on: PPARa:RXRa (NR concentration 270 nM, RXRa partner concentration 90 nM)
Method in brief: as §1

[7] = tested on: PPARg:RXRa (NR concentration 180 nM, RXRa partner concentration 90 nM)
Method in brief: as §1

[8] = tested on: PPARg:RXRa 270nM:90nM, anti-RXR (NR concentration 270 nM, RXRa partner concentration 90 nM)
Method in brief: as §1

[9] = tested on: PPARg:RXRa 30nM:10nM, anti-RXR (NR concentration 30 nM, RXRa partner concentration 10 nM)
Method in brief: as §1

[10] = tested on: PPARg:RXRa 90nM:30nM, anti-RXR (NR concentration 90 nM, RXRa partner concentration 30 nM)
Method in brief: as §1

[11] = tested on: PPARg:RXRa DBDmut IVT, anti-RXR (DBD mutation: RXRa K156A/R161A, NR concentration 270 nM, RXRa partner concentration 90 nM)
Method in brief: as §1

[12] = tested on: PPARg:RXRa IVT, anti-PPARg (NR concentration 270 nM, RXRa partner concentration 90 nM)
Method in brief: as §1

[13] = tested on: PPARg DBDmut:RXRa IVT, anti-PPARg (DBD mutation: PPARg1 K132A/R137A, NR concentration 270 nM, RXRa partner concentration 90 nM)
Method in brief: as §1

[14] = tested on: PPARg DBDmut IVT, anti-PPARg (DBD mutation: PPARg1 K132A/R137A, NR concentration 270 nM)
Method in brief: as §1

[15] = tested on: PPARg homodimer (NR concentration 180 nM)
Method in brief: as §1

[16] = tested on: PXR:RXRa (NR concentration 270 nM, RXRa partner concentration 90 nM)
Method in brief: as §1

[17] = tested on: PXR homodimer (NR concentration 270 nM)
Method in brief: as §1

[18] = tested on: RARa:RXR (NR concentration 270 nM, RXRa partner concentration 90 nM)
Method in brief: as §1

[19] = tested on: RARa homodimer (NR concentration 270 nM)
Method in brief: as §1

[20] = tested on: RARb:RXRa (NR concentration 270 nM, RXRa partner concentration 90 nM)
Method in brief: as §1

Sequence | PBM binding z-score [1] | PBM binding z-score [2] | PBM binding z-score [3] | PBM binding z-score [4] | PBM binding z-score [5] | PBM binding z-score [6] | PBM binding z-score [7] | PBM binding z-score [8] | PBM binding z-score [9] | PBM binding z-score [10] | PBM binding z-score [11] | PBM binding z-score [12] | PBM binding z-score [13] | PBM binding z-score [14] | PBM binding z-score [15] | PBM binding z-score [16] | PBM binding z-score [17] | PBM binding z-score [18] | PBM binding z-score [19] | PBM binding z-score [20]
TCTGCTAGGTCAGTTGGTCAGCTAGCGAGCTGCC | 0.851 | 0.628 | -0.728 | 0.453 | 0.185 | 1.25 | 0.0409 | 1.64 | 1.21 | 1.31 | 2.78 | 3.15 | -0.34 | -0.0427 | -0.0101 | 0.114 | -0.917 | 0.452 | -1.22 | 3.38
ATCCAAAGGTCGAAGGTGAGTATACCCACCCGAA | 5.05 | 4.12 | 0.34 | 3.2 | 0.577 | 4.95 | 5.19 | 5.37 | 2.53 | 4.33 | 0.6 | 2.51 | 0.413 | 0.999 | 2.58 | 3.26 | 0.0246 | 4.54 | 0.353 | 3.97
ATATGTACGTTACATCCGGGTCATTCAGGCTATG | 1.77 | 1.94 | 1.06 | 2.44 | 0.756 | 2.53 | 1.39 | 1.41 | 0.502 | 1.35 | 1.16 | 1.97 | 2.06 | 2.28 | 1.34 | 3.1 | 3.05 | 3.04 | 0.866 | 1.56
ACAGACAGGTGAGTGAAGTTAACTCAGCTGGACG | -0.59 | -0.611 | -0.779 | -0.663 | -0.63 | -0.341 | 0.529 | -0.616 | -0.371 | -0.832 | 0.505 | 0.404 | -0.391 | -0.406 | -0.447 | -0.325 | -0.705 | -0.744 | -0.259 | 0.258
TGTCAAAGTTCAAAGGTAGCGTAAGTATCCACAC | 6.72 | 6.04 | 4.44 | 4.05 | 1.42 | 5.57 | 8.17 | 7.45 | 4.48 | 7.05 | 0.0975 | 4.06 | 0.876 | 0.963 | -0.119 | 5.11 | 3.16 | 4.97 | 0.73 | 5.09
ACTAGCAGGCGAAGGGTCACTCAAGATTAGTCCG | 2.18 | 2.19 | 0.132 | 2.12 | -0.71 | 3.72 | 5.6 | 5.62 | 3.86 | 6.27 | -0.0679 | 2.22 | -0.671 | -0.597 | 1.88 | 2.32 | -0.24 | 3.29 | -0.0684 | 3.31
AGAATGAGGTTATTTAGATCAGGGAATTGCGGTC | 2.23 | 1.9 | 0.538 | 1.56 | 0.456 | 2.9 | 1.33 | 1.89 | 0.586 | 1.17 | 2.96 | 2.43 | 1.1 | 0.243 | 1.23 | 1.34 | 0.696 | 1.6 | 0.731 | 1.38
CCCTACGGGTCAAGGTTATAGCACGGGTGGTACG | 5.27 | 3.4 | 0.278 | 2.78 | -0.151 | 4.7 | 3.55 | 4.19 | 1.1 | 2.75 | -0.17 | 2.06 | -0.206 | -1.06 | 2.1 | 3.35 | 0.417 | 4.27 | 1.19 | 4.07
ACGATTAGTTGACTTAGGGCAACCGATACGACGC | -0.0158 | -0.0959 | 0.339 | 0.0402 | -0.172 | -0.0149 | 0.855 | -0.28 | 0.0988 | -0.124 | -0.586 | 0.153 | 0.298 | 0.246 | -0.134 | 0.199 | -0.0112 | 0.392 | 0.251 | 0.703
CAAACTAGGTCAAGGTCAAAGACGGTTTGTGCCA | 6.55 | 5.25 | 3.28 | 4.37 | 1.4 | 6.32 | 9.9 | 8.3 | 6.78 | 8.62 | 8.62 | 8.85 | 4.67 | 5.73 | 5.24 | 4.88 | 2.2 | 5 | 2.69 | 5.16
ATCGAAAGGTCGTGAGGTGAGTATGCAGAAAGGC | 5.14 | 4.02 | 0.302 | 2.91 | 0.303 | 5.19 | 3.67 | 4.56 | 1.24 | 3.19 | 0.289 | 2.19 | 1.46 | 1.35 | 1.5 | 2.98 | -0.0975 | 4.43 | 0.592 | 4.01
ATATGTAGGTTACGGGTCATTCAGGTTGGTTCGC | 3.73 | 3.96 | 2.11 | 3.61 | 0.71 | 5.56 | 9.4 | 8.21 | 6.67 | 8.55 | 7.79 | 7.99 | 5.13 | 4.88 | 3.88 | 4.78 | 1.67 | 4.07 | 1.28 | 2.92
TCTTTTAGATCAACAGGAGGTTAAGAAAGATCGA | 1.27 | 1.43 | 0.248 | 1.57 | 0.898 | 1.55 | 0.2 | 2.27 | 3.57 | 3.17 | 2.11 | 0.854 | 1.33 | 1.69 | 0.914 | 1.3 | 0.393 | 1.6 | 0.513 | 0.952
ACTATTAATTGAGACGAGGGCAACCGATAGGTTG | 0.638 | 0.579 | 0.685 | 0.313 | 0.479 | 0.542 | 0.7 | 0.479 | 0.271 | 0.408 | 0.0464 | 0.914 | 1.03 | 1.13 | 2.25 | 0.755 | 1.25 | 0.914 | 1.68 | 1.01
AGAATGAGGTTTCCAAAGATCAGGGAAACGCTTG | -0.506 | -0.535 | -0.424 | -0.463 | -0.489 | -0.139 | 0.377 | -0.265 | -0.17 | -0.215 | 0.298 | -0.0805 | 0.256 | 0.153 | -0.417 | -0.387 | -0.601 | -0.144 | -0.745 | -0.151
